Source: PubChem BioAssay
HP1b chromo inh: inhibitors of HP1-beta chromodomain binding to methylated histone tails. P83916. AlphaScreen HP1-beta / biotin-H3K9me3 peptide binding. Potency, µM (highest dose often 114 µM), without a hit: top-dose activity change, negative = inhibition, actives largely listed as inhibitors. 0.56% of 390,000 active; note: potency is the fitted concentration of half-maximal effect; nearly all actives have a fitted effect of over 70% in size
Target sequence (P83916 whole entry, looked up): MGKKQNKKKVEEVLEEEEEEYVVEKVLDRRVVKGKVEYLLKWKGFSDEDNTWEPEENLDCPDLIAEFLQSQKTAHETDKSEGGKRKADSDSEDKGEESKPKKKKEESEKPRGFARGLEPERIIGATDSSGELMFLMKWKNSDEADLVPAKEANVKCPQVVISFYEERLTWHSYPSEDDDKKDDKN
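Compound inhibition of the preformed complex between 50 nM HP1-beta and 50 nM biotinylated H3K9me3 peptide was read by AlphaScreen. Buffer was PBS pH 7.4 with 0.01% Tween-20. Incubations ran 30 min at room temperature, with 10 ug/mL donor/acceptor beads.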
G9a inh-1: G9a (human) methyltransferase inhibition; Q96KQ7; G9a H3K9 monomethylation, AlphaScreen, 2 h; Potency, µM (series often up to 102 µM), inactives show top-dose activity, negative = inhibition, hits mostly inhibitors; 8.8% of 350,000 active; AID 504332; note: potency is the fitted concentration of half-maximal effect; % is set by controls: 0 for no effect and ±100 for the full control effect; nearly all actives have a fitted effect of over 75% in size
Target sequence (Q96KQ7 913-1193 limits assumed): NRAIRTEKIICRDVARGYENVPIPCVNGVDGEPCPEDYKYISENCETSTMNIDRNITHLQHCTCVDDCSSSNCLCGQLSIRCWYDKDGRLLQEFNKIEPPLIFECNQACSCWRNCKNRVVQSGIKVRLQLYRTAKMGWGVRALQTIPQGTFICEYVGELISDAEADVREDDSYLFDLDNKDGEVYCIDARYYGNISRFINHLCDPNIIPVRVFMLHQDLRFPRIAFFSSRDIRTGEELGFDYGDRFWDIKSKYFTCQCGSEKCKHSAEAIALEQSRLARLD
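Signal arises when biotinylated H3K9 peptide, once monomethylated, bridges streptavidin donor and antibody-captured acceptor beads. Enzyme at 20 nM was preincubated 15 min with test compounds; peptide 500 nM and SAM 20 uM then reacted for 2 h.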
BAZ2B inh: BAZ2B (human) inhibition. Q9UIF8. AlphaScreen BAZ2B-H3K14Ac peptide displacement. Potency, µM (top dose mostly 114 µM), inactives show top-dose activity change, negative = inhibition, hits mostly inhibitors. 4.4% of 360,000 active; note: potency is the fitted concentration of half-maximal effect; % is set by controls: 0 for no effect and ±100 for the full control effect; nearly all actives have a fitted effect of over 60% in size
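Complex of BAZ2B and biotin-H3K14Ac (50 nM apiece) forms over 30 min at RT, then faces library compounds up to 110 uM for another 30 min; AlphaScreen beads added, 20 min dark incubation, luminescence read.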
Sfp inh: Sfp phosphopantetheinyl transferase inhibition. Biochemical Sfp PPTase activity, qHTS. Potency, µM, without a hit: largest response in the series, negative = inhibition, hits mostly inhibitors. 3.5% of 310,000 active;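 note: the enzyme is Sfp with the accession as filed and its product quenches rhodamine fluorescence; potency is the fitted concentration of half-maximal effect; 0% = enzyme reaction without inhibitor and -100% = no enzyme wells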
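Reaction rates are the 30-min fluorescence difference (ex 525, em 598 nm) in wells containing 15 nM Sfp, 5 uM rhodamine-CoA and 12.5 uM BHQ-2-YbbR at pH 7.6 with 10 mM MgCl2.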
L3MBTL1 block: blocks human L3MBTL1; Q9Y468; AlphaScreen L3MBTL1–H3K9me1 peptide binding; Potency, µM (doses to about 57.1 µM), without a hit: at the top dose activity, negative = inhibition, usual class: inhibitors; 0.66% of 230,000 active; AID 485360; note: potency is the fitted concentration of half-maximal effect; % is set by controls: 0 for no effect and ±100 for the full control effect; nearly all actives have a fitted effect of over 60% in size
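Read-out is AlphaScreen signal from streptavidin donor and nickel chelate acceptor beads (10 ug/mL final each) bridging L3MBTL1 (50 nM) and biotinylated K9-monomethylated H3(1-15) peptide (75 nM), after 30 min compound exposure at room temperature.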
JMJD2A Tudor: inhibitors of human JMJD2A Tudor domain. O75164. AlphaScreen JMJD2A-Tudor / H3K4me3 peptide binding. Potency, µM (top dose mostly 114 µM), without a hit: at the top dose activity change, negative = inhibition, actives largely listed as inhibitors. 4.4% of 390,000 active. AID 504339; note: potency is the fitted concentration of half-maximal effect; % is set by controls: 0 for no effect and ±100 for the full control effect; nearly all actives have a fitted effect of over 50% in size
JMJD2E inh: confirmation of inhibitors of human JMJD2E demethylase. AID 2677. shares compounds with JMJD2A Tudor. Potency, µM (doses to about 56.8 µM), inactives show top-dose activity change, negative = inhibition, usual class: inhibitors. Recombinant JMJD2E, FDH-coupled NADH fluorescence (FDH is formaldehyde dehydrogenase). 93% of 140 active
Target sequence (B2RXH2 1-337 limits assumed): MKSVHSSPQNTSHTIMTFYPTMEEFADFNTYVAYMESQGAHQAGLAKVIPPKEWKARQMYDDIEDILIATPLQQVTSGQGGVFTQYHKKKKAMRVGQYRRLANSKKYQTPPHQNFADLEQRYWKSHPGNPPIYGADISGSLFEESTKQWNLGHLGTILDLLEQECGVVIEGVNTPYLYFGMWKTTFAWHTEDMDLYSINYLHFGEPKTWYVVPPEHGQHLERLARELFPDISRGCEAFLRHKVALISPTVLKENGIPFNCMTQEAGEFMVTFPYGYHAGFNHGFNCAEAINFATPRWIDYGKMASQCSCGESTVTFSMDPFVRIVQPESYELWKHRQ
FDH inh: FDH (Pseudomonas putida) inhibition counter-screen; shares compounds with JMJD2A Tudor; FDH enzyme assay, NADH fluorescence kinetic; Potency, µM (titrated, usually from 56.7 µM), for inactives: top-dose activity, negative = inhibition, actives largely listed as inhibitors; 10% of 140 active; AID 2680
G9a inh-2: confirmation of human histone methyltransferase G9a inhibitors. shares compounds with JMJD2A Tudor. Potency, µM, hits mostly inhibitors. G9a H3K9 monomethylation, AlphaScreen, 2 h. 89% of 370 active; note: potency is the fitted concentration of half-maximal effect; nearly all actives have a fitted effect of over 65% in size
The depositor's hits bear a star; ? = inconclusive; nt = no result shown; [ ] = remark or other dose. An excerpt weighted towards active compounds, which were near 12% of everything screened. Calls come from the whole dose curve; as a rule, active = well fitted curve in the direction sought with a large enough effect; inconclusive = small, poorly fitted or top-dose-only effect, or another doubt; inactive = no such curve, though single readings can be large; an effect the other way counts as inactive or inconclusive.

SMILES | HP1b chromo inh | G9a inh-1 | BAZ2B inh | Sfp inh | L3MBTL1 block | JMJD2A Tudor | G9a inh-2 | others
COc1ccc(CNC(=O)C(=O)NCC(c2ccco2)S(=O)(=O)c2ccc(Cl)cc2)cc1 (stereo not drawn) | 37.9% | -0.4%[59 µM] | 1.9% | nt | nt | -1.0% | nt
CCN1C(=NCc2cc(OC)c(OC)c(OC)c2)N[C@@H](c2ccccc2)[C@H](C(=O)OC)[C@H]1C | nt | ? | -2.7% | -0.3% | 4.6% | nt | nt
CCN(CC)c1ccc(NC(=O)Nc2cccc(C(C)=O)c2)cc1 | -69.1% | 1.78µM* | 31.6µM* | -25.8% | nt | 35.5µM* | 3.17*
CCOc1ccc(S(=O)(=O)Nc2nc3ccccc3nc2N2CCN(C)CC2)cc1 | 30.0% | ? | -28.1% | 8.5% | nt | -11.7% | ?
Cc1oc(-c2ccccc2)cc1C(=O)Nc1ccc(N(C)C)cc1 | ? | 2.24µM* | 20µM* | -14.4% | ? | 50.1µM* | 1.78*
COc1ccc(NC(=O)N2CCCC2C(=O)NCCc2ccccc2)cc1 (stereo not drawn) | 33.7% | 21.3% | 8.1% | 20.5% | -4.6% | 3.3% | nt
Cc1cccc(NC(=O)C2SC(=Nc3c(C)cccc3C)C(C(=O)N3CCOCC3)=C2N)c1 (stereo not drawn) | -23.1% | 1.58µM* | -8.3% | -12.5% | 1.0% | ? | 15.9*
COc1ccc(OC)c(NC(=O)c2c(NCc3ccc(C)o3)sc3c2CCCCC3)c1 | ? | 1.58µM* | -36.7% | nt | nt | 35.5µM* | 5.13*
CCn1c2ccccc2c2cc(CN3CCN(Cc4cc(OC)c(O)c(OC)c4)CC3)ccc21 | ? | 0.708µM* | 22.4µM* | nt | nt | 11.2µM* | 18.2*
Cc1cccc(Cl)c1OCCCCn1ccnc1 | 10.2% | -19.5%[59 µM] | ? | 15.7% | nt | ? | nt
CCOc1cccc(CNc2ccc(O)cc2)c1OCc1ccc(Cl)cc1Cl | ? | 2.51µM* | ? | 14.1µM* | ? | -34.7% | 2.52*
Cc1ccc(C)c(Cn2c(O)c(N=NC(=S)Nc3ccccc3F)c3ccccc32)c1 | ? | ? | 1.3% | -16.8% | nt | ? | nt
CC(C)CNC(=O)N1CCN(S(=O)(=O)c2ccc3c(ccn3C)c2)CC1 | 25.7%[57 µM] | ? | 4.0% | nt | nt | 0.6% | nt
Cc1ccc(/C=C/c2onc(C)c2S(=O)(=O)N2CCC(C(=O)N3CCN(c4cccc(C)c4)C(C)C3)CC2)cc1 (stereo not drawn) | 9.2%[57 µM] | -24.8%[59 µM] | -19.5% | nt | nt | -17.6% | nt
Oc1c(CN2CCOCC2)ccc2ccccc12 | -30.9% | 2.24µM* | -36.4% | 6.3% | -11.6% | ? | 1.26*
COc1ccc2nc(NC(=O)CSc3nc(C)cc(=O)[nH]3)sc2c1 | 11.1% | 2.82µM* | -20.2% | -7.0% | nt | 13.4%[57.1 µM] | 25.1*
CC(C(=O)N1CCCCC1)N(C)CC(=O)Nc1cccc(F)c1 (stereo not drawn) | -21.7% | ? | 15.8µM* | nt | 1.7% | 25.1µM* | 44.7*
COc1cccc(CNC(=O)C2Cc3ccccc3CN2C(C)=O)c1 (stereo not drawn) | -3.7% | -24.7% | -20.8% | 11.9% | nt | ? | nt
COc1ccc(-c2nc(CN3CCC(C(=O)NCCc4ccccc4)CC3)c(C)o2)cc1OC | 30.5% | -5.9%[59 µM] | -23.5% | nt | nt | -14.1% | nt
CCN(CC(=O)Nc1ccc(NC(C)=O)cc1)Cc1c(O)ccc2cc(Br)ccc12 | 70.8µM* | 1.78µM* | 50.1µM* | -16.9% | nt | 50.1µM* | 0.448*
CCn1c(SCC(=O)N2CCCC2)nnc1-c1ccc(N)cc1 | -7.4% | 1.12µM* | 0.2% | -9.8% | -8.0% | 11.6%[11.4 µM] | 1.59*
COc1ccc(C(=O)NC2CCCCC2)cc1OC1CCN(C(C)C)CC1 | 20.8% | 59.2% | -0.6% | 11.9% | nt | 0.0% | nt
O=C(Nc1ccc(N2CCCC2)cc1)c1ccc(Br)o1 | -1.6% | 2.24µM* | ? | ? | -22.6% | ? | 0.71*
CC(=O)Oc1ccc(-c2csc(Nc3ccc(S(N)(=O)=O)cc3)n2)cc1 | -4.7% | -34.2% | -7.5% | 8.6% | -3.8% | ? | nt
COC(=O)c1c(-c2cccs2)csc1NC(=O)COc1ccccc1 | -7.8% | 1.78µM* | ? | nt | nt | -27.8% | 4.08*
SMILES | HP1b chromo inh | G9a inh-1 | BAZ2B inh | Sfp inh | L3MBTL1 block | JMJD2A Tudor | G9a inh-2 | others
CCn1nc(C(=O)NNC(=O)CCOc2cc(C)ccc2C)c2ccccc2c1=O | 37.0% | 60.4% | -2.2% | 16.7% | nt | -19.9% | nt
O=C(C1CCCO1)N1CCN(Cc2c(O)ccc3ccccc23)CC1 (stereo not drawn) | -32.2% | 1.41µM* | 4.7% | -22.0% | nt | 79.4µM* | 0.356*
CN1CCN(NC(=O)CN2C(=O)/C(=C/c3ccccc3Cl)SC2=S)CC1 | -10.7% | ? | ? | ? | -6.1% | ? | nt
CCOc1ccc(-c2nnc(SCC(=O)NCc3ccccc3Cl)o2)cc1 | 37.8% | ? | -10.6% | nt | nt | -13.6% | nt
NC(=O)c1ccc(-n2nnnc2SCC(=O)c2ccc(O)c(O)c2)cc1 | -10.1% | 11.2µM* | ? | ? | ? | ? | nt | JMJD2E inh=7.94µM*;FDH inh=-25.9%
CC1=NN(c2nc3ccccc3[nH]2)C(=O)C1Cc1ccccc1 (stereo not drawn) | 34.8% | ? | 22.4µM* | 20.5% | 20µM* | 50.1µM* | nt | JMJD2E inh=5.76µM*;FDH inh=?
O=C(Nc1ccc(F)cc1)c1cccnc1Oc1ccccc1 | 25.0% | 5.9% | 3.1% | 15.9% | nt | 3.1% | nt
C/C(CC(=O)Nc1ccccc1C(F)(F)F)=N\NC(=O)c1cnccn1 | 55.6% | nt | nt | nt | nt | -22.8% | nt
CN(C)c1ccc(NC(=O)CCSc2nc(-c3ccco3)cc(C(F)(F)F)n2)cc1 | -2.6% | 0.708µM* | ? | nt | nt | ? | 1.26*
Fc1ccc(N2CCN(c3ncnc4c3nc3n4CCCC3)CC2)cc1 | 39.6% | 5.0%[59 µM] | -1.4% | nt | nt | -1.3% | nt
O=C(Nc1cccc(Cl)c1Cl)C1CCN(c2ncccn2)CC1 | 25.7% | -5.3%[59 µM] | -5.4% | -9.0% | 3.4% | -4.5% | nt
CCC(Sc1nnnn1C)C(=O)Nc1ccc(C(C)=O)cc1 (stereo not drawn) | 6.5% | ? | ? | 8.0% | nt | -3.4% | 11.2*
COc1ccc(CCNC(=O)Nc2ccc([N+](=O)[O-])cc2)cc1OC | 15.3% | -44.0% | -32.3% | -0.8% | -11.9% | -22.4% | nt
